Hit rate of the full screen: of about 310,000 compounds, about 14,000 (4.5%) showed an effect of 50% or more. Effects have a minus sign here. The sample holds strong results, similar compounds and a random draw of the others, so the mix is not that of the screen.
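Further: peak tail current of the secondary pulse compared with the same well before compound.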

human ether-à-go-go-related gene (hERG) potassium channel, sequence (Q12809 whole entry, looked up): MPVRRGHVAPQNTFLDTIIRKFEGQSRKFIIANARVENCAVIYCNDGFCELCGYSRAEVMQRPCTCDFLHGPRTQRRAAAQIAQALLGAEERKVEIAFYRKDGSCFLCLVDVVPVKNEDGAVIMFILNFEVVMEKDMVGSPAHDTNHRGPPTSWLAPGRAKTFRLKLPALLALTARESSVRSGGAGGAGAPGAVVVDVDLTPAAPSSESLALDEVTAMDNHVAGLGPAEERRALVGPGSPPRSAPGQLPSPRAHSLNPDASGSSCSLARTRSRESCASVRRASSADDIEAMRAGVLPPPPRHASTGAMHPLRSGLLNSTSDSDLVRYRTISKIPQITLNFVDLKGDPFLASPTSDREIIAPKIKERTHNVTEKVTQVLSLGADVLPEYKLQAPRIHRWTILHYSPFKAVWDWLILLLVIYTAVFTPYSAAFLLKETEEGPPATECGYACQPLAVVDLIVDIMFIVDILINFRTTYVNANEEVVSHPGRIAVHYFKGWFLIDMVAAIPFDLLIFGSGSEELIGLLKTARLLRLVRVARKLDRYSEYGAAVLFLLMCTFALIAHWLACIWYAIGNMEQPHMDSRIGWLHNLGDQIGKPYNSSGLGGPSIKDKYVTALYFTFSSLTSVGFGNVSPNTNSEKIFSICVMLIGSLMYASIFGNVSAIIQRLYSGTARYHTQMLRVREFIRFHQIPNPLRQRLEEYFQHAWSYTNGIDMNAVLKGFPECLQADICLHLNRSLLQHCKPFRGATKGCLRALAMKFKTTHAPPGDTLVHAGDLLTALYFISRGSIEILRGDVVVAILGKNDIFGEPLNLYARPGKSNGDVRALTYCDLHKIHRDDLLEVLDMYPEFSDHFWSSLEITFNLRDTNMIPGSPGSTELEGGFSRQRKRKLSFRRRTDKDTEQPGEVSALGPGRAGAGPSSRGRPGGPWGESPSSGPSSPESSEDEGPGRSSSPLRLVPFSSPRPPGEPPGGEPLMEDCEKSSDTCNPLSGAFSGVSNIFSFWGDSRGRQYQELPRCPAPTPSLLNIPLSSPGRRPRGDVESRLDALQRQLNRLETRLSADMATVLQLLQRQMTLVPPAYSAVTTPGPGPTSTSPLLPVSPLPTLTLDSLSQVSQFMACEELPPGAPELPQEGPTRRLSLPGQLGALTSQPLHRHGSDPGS

The assay has as its target human ether-à-go-go-related gene (hERG) potassium channel (human, UniProt Q12809). The assay is described as follows: primary screen, population patch clamp on CHO cells stably expressing hERG; higher = less effect of the substance.
In the case of `COC(=O)/C(C#N)=C\c1c(OC)[nH]c2ccccc12`, the “hERG current change (%, negative = inhibition) at 10uM” value is given as 14%.

In the case of `Cc1ccc(C(C(=O)NCc2ccco2)N(C(=O)CNC(=O)c2cccs2)c2ccc(C)cc2)cc1` (stereo not drawn), the “hERG current change (%, negative = inhibition) at 10uM” value was 27.3%.

Consider `C=CCOC(=O)C1=C[C@@H](c2coc3ccccc3c2=O)C[C@@H](OCc2ccc(CO)cc2)O1`, for which the “hERG current change (%, negative = inhibition) at 10uM” value came to -40.9%.

For the compound `COCC(=O)Nc1c(C(=O)N2CCCC2)oc2ccccc12`, the “hERG current change (%, negative = inhibition) at 10uM” value stood at 1.46%.

For `O=C1c2ccc3c4c(ccc(c24)C(=O)N1c1ccc(O)cc1)C(=O)N(c1ccc(O)cc1)C3=O`, the “hERG current change (%, negative = inhibition) at 10uM” value is 23.3%. For `CCCCC(=O)Nc1ccc(N2CCN(C(=O)c3ccco3)CC2)cc1` the value was -18.1%; for `CCN(c1ccccc1)S(=O)(=O)c1ccc(Cl)c(NC(=O)COC(=O)c2ccc[nH]c2=O)c1`, 3.13%; for `Cc1ccc2nc(SCC(=O)NCc3ccco3)[nH]c2c1`, -0.695%. On to `CCC1CCCCN1CCCNC(=O)c1cc2c(=O)oc3ccc(C)cc3c2s1` (stereo not drawn), for which the “hERG current change (%, negative = inhibition) at 10uM” value is reported as -69.5%. On to `CC1CCN(C(=O)CSc2ccc(-c3ccccc3)nn2)CC1`, for which the “hERG current change (%, negative = inhibition) at 10uM” value came out at -11.8%. For `COCc1nnc(NC(=O)c2ccc(S(=O)(=O)N(CC(C)C)CC(C)C)cc2)o1` the value was -7.19%; for `CCCCN1C2CCCC1CC(NC(=O)c1cccc(Cl)c1)C2` (stereo not drawn), -75.5%; for `O=C(CCc1ccccc1)N1CCN(c2ccc([N+](=O)[O-])cc2)CC1`, -73.1%. In the case of `CC(C)Oc1cccc(C(=O)Nc2ccc(N3CCN(S(C)(=O)=O)CC3)cc2)c1` it was -0.708%; in that of `O=C(CCN1CCOCC1)N1CCCC(Nc2ccc(F)cc2)C1` (stereo not drawn), 13.7%. For `O=C(CCc1nc2ccccc2c(=O)[nH]1)N1CCN(c2ccc(F)cc2)CC1` the value was -68%; for `O=C(COc1ccccc1[N+](=O)[O-])N1CCC(Cc2ccccc2)CC1`, -16.1%.

Consider `O=C(CN(C(=O)c1csnn1)c1cccc(F)c1)NCc1ccc2c(c1)OCO2`, for which the “hERG current change (%, negative = inhibition) at 10uM” value worked out at -7.22%. With `CCOC(=O)CC(NC(=O)Cc1ccccc1)c1ccccc1Cl` (stereo not drawn), the “hERG current change (%, negative = inhibition) at 10uM” value came to 1.83%. In the case of `O=C(NCC(c1ccco1)N1CCc2ccccc2C1)C(=O)Nc1ccc(F)cc1F` (stereo not drawn) it was -0.136%; in that of `Cc1cc(C)nc(Nc2cccc(Cl)c2)n1.Cl`, 21.8%. On to `Cn1c(=O)c2c(SCc3cccc(C(F)(F)F)c3)nc(-c3ccco3)nc2n(C)c1=O`, for which the “hERG current change (%, negative = inhibition) at 10uM” value is -3.88%. For the compound `CN(c1cccc(NC(=O)CCSc2ccccc2)c1)S(C)(=O)=O`, the “hERG current change (%, negative = inhibition) at 10uM” value stood at -28.8%. For `CCCN1CCC(=O)N(CCSc2ccccc2)CC1` the value was -15.1%; for `CCOc1cc(-c2nc3ccccn3c2NCC2CCCO2)ccc1O` (stereo not drawn), -64.7%; for `Cc1cc(Br)ccc1NC(=O)CN(C)C(=O)c1ccc(-n2cncn2)c([N+](=O)[O-])c1`, -64.4%.

Regarding `CCOC(=O)C1=C(COC(=O)c2cccc(N(C)C)c2)NC(=O)NC1C` (stereo not drawn), the “hERG current change (%, negative = inhibition) at 10uM” value is 2.49%.

For the compound `COc1cc(CNC(C)C)ccc1OCC(=O)Nc1cccc2ccccc12`, the “hERG current change (%, negative = inhibition) at 10uM” value is on record as -27.2%. Regarding `Clc1ccc(SCCN2CCNCC2)cc1.O=C(O)C(=O)O`, the “hERG current change (%, negative = inhibition) at 10uM” value is reported as -5.25%.

For the compound `COc1ccc(/C=C2/C(=O)NC(=S)N(C3CC3)C2=O)cc1CN1C(=O)c2ccccc2C1=O`, the “hERG current change (%, negative = inhibition) at 10uM” value is -8.62%.

`CC(C)c1nc2oc3c(NCC4CCCO4)ncnc3c2c2c1CCC2` (stereo not drawn): the “hERG current change (%, negative = inhibition) at 10uM” value is reported as -27.4%. In the case of `CN(C)c1nc(SCC#N)nc(N(C)C)n1` it was -3.57%. Turning to `Cc1nc2ccccn2c(=O)c1CCN1CCC(C(=O)c2ccc(F)cc2)CC1`, the “hERG current change (%, negative = inhibition) at 10uM” value was -73.3%. With `O=C1C=C(Nc2ccc(Cl)cc2)CC(c2ccco2)C1` (stereo not drawn), the “hERG current change (%, negative = inhibition) at 10uM” value is on record as -1.85%. For `Cc1ccc(CNC(=O)c2cc3c(-c4ccc(Cl)cc4)nn(C)c3s2)o1` the value was -8.27%; for `COc1cc(-c2nc(C(=O)NC3CCN(Cc4ccccc4)CC3)cc3c2[nH]c2ccccc23)cc(OC)c1OC`, -59.6%; for `CCC(C)NC(=O)Cn1c(=O)sc2ccccc21` (stereo not drawn), 4.15%. For `CCCN1C(=O)C(NS(=O)(=O)c2ccc(N)cc2)(C(F)(F)F)C(C(=O)OC)=C1C` (stereo not drawn), the “hERG current change (%, negative = inhibition) at 10uM” value is recorded as 10.1%. For `O=C(Cc1ccccc1)N1CCN(C2CCCCCC2)CC1.O=C(O)C(=O)O` the value was -19.2%. On to `CCOc1ccc(Nc2nc(NCC3CCCO3)c3ccccc3n2)cc1.Cl` (stereo not drawn), for which the “hERG current change (%, negative = inhibition) at 10uM” value is given as -72.3%. For `CCOC(=O)c1sc(=S)n(C)c1NC(=O)c1ccc(OC)cc1` the value was 17.4%. For `Cc1ccc(S(=O)(=O)c2nc(S(C)(=O)=O)sc2N2CCC(C(N)=O)CC2)cc1` the value was 7.6%; for `CS(=O)(=O)N(CC(=O)NCc1cccnc1)Cc1ccc(Cl)cc1`, -30.1%.

On to `CCOc1ccc(Nc2nc(N)c([N+](=O)[O-])c(N3CCN(C)CC3)n2)cc1`, for which the “hERG current change (%, negative = inhibition) at 10uM” value is recorded as -48.3%. On to `CCOCCCN1CN(Cc2ccccc2)CNC1=S`, for which the “hERG current change (%, negative = inhibition) at 10uM” value was determined as 14.3%.

The record behind these values is PMC4336329 (PLoS ONE, 2015).
